Source: PubChem BioAssay
PostGolgi ctrl: growth inhibition of yeast control strain, primary screen, counter-screen for post-Golgi transport modulator project; efflux-deficient yeast background strain, growth absorbance A615, 16 h; inhibition, % at 10 µM; actives 5% (n = 98,000); AID 738, 2007
CYP2C19 activ: human CYP2C19 activators, primary screen, biochemical, luminescence | Cytochrome P450 2C19 (Homo sapiens), P33261 | recombinant CYP2C19, luciferin-H EGE luminescence; stronger effect = higher value; 0 = fully inhibited enzyme, 1 = untreated enzyme | activation factor at 5 µM | 96,000 tested, under 10 active | AID 1025, 2008;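 active = activation factor of at least 2 at 5 µM in the primary screen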;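 also: 0 = wells with 2.5 mM tranylcypromine and 1 = vehicle-only wells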
Target sequence (P33261 whole entry, looked up): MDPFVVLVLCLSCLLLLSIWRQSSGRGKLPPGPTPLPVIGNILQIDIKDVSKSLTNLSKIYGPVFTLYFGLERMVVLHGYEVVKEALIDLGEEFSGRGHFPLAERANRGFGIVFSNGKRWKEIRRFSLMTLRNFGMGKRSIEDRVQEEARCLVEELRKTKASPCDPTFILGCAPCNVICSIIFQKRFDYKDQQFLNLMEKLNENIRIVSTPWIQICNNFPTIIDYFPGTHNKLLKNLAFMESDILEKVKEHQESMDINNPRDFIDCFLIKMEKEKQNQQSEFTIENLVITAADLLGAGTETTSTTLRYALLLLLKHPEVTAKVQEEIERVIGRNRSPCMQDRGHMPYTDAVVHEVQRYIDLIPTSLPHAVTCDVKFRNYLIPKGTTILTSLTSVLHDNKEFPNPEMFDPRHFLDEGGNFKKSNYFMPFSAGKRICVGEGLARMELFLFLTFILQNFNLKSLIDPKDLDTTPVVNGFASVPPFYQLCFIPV
CYP2C9 act: human CYP2C9 activators, primary screen, biochemical, luminescence | activation factor at 5 µM | recombinant CYP2C9, luciferin-H conversion; stronger effect = higher value; factor 1 = untreated enzyme, 0 = blocked | actives 1.4% (n = 96,000) | AID 1024, 2008;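 active = activation factor of 2 or more for CYP2C9 at a 5 µM dose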;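 also: 0 = sulfaphenazole-blocked wells and 1 = vehicle-only wells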
PostGolgi yeast: phenotypic screen on post-Golgi transport, primary screen; actives 0.9% (n = 98,000); AID 739, 2007; inhibition, % at 10 µM; post-Golgi transport phenotypic cell assay;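 also: yeast cells grown in 1536-well plates; yeast grown about 18 h at 30C before absorbance read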
CYP2C19 inhib: blockers of cytochrome P450 2C19 activity – biochemical, luminescence, ADME assay, primary screen; CYP2C19 Supersomes, luciferin-H EGE luminescence, 30 min; P33261; AID 778, 2007; inhibition, % at 5 µM; actives 21% (n = 96,000);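 active = CYP2C19 inhibition above a set limit at 5 µM in the primary screen, cut at about 50% in these data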;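 also: plate controls were negative control wells for no effect and 2.5 mM tranylcypromine positive control for full effect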
CYP2C9 inh: blockers of cytochrome P450 2C9 activity – biochemical, luminescence, ADME assay, primary screen; P11712; CYP2C9 Supersomes, luciferin-H conversion; inhibition, % at 5 µM; actives 20% (n = 96,000);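 active = blocking of liver enzyme CYP2C9 beyond about 50% at 5 µM, limit read from the data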
* marks the source's active call; other numbers are inactive results; . = no result shown. Sampled rows, rich in hits. Any-hit rate of the full collection: about 32%. Rule as the data show it, unless noted: active = inhibition above about 30%; inactive = the rest.

SMILES	PostGolgi ctrl	CYP2C19 activ	CYP2C9 act	PostGolgi yeast	CYP2C19 inhib	CYP2C9 inh
Cc1cc(NC(=O)COc2ncnc3sc(C)c(C)c23)no1	1	1	1.1	-8	2	-7
CCOC(=O)c1ccc(CNC(=O)c2n[nH]c(=O)c3ccccc23)o1	9	0.8	0.6	3	16	40
CCOC(=O)c1c(CN2CCOCC2)n(-c2ccccc2)c2cc(Br)c(O)cc12	41*	0.4	0.4	6	57*	64*
COc1ccccc1N1CCN(S(=O)(=O)c2cccc(F)c2)CC1	9	0	0.1	16	96*	89*
CCCCOc1ccc(C2(C)CC(=O)NC2=O)cc1 (stereo not given)	30	0.5	0.8	14	51*	15
COc1ccc(Cl)cc1N1Cc2ccccc2C1	32*	0.9	0.7	-5	14	27
COC(=O)c1ccc(CSc2nnnn2Cc2ccccc2)cc1	20	0.7	0.2	3	31	78*
COc1ccccc1CNC(=O)Cn1cccc1	6	0.6	1.1	19	38	-9
N#Cc1cccc(NC(=O)COc2ccc(-n3ccnc3)cc2)c1	5	0	0	-3	100*	99*
Cc1nc2nc(COc3ccccc3)[nH]n2c(=O)c1Cl	-7	0.7	0.3	-1	31	75*
CCOc1cc(C2CC(=O)Nc3cc(C)c(C)cc32)ccc1O (stereo not given)	9	0.1	0.2	14	87*	84*
O=C(c1ccccc1)N(Cc1ccc2c(c1)OCO2)Cc1nc2ccccc2c(=O)[nH]1	1	0.1	0.1	0	92*	90*
CN(C)C(=O)C12CCC(C)(c3nc4ccccc4nc31)C2(C)C (stereo not given)	-2	0.9	0.7	-2	15	25
O=S(=O)(c1ccc(NCC2CCCCC2)nc1)N1CCOCC1	8	0.9	0.8	0	10	17
O=S(=O)(NCC1CCCO1)c1cc(Br)c(Br)s1 (stereo not given)	3	0.3	2*	3	66*	-97
CCC(=O)n1nc(-c2ccccc2)nc1NCc1ccccc1	2	0.8	0.8	1	16	16
CCOc1ccc(NC(=O)[C@@H](NC(=O)c2ccccc2Br)C(C)C)cc1	12	0.8	0.8	-1	18	21
O=C(COC(=O)c1ccncc1)Nc1cc(Cl)ccc1Cl	8	0.3	0.1	3	66*	90*
O=C(N/N=C/c1cccc([N+](=O)[O-])c1)C1CC(=O)N(c2ccc(Cl)cc2)C1 (stereo not given)	13	0.9	0.7	-3	15	35
CC1CC(N(C(=O)c2ccccc2Cl)c2ccccc2)c2ccccc2N1 (stereo not given)	39*	0.9	0.9	3	7	10
Cc1ccc(C(=O)CSc2nc3cccnc3n2C)cc1	7	0.7	1.6	11	32	-56
O=C(C(=O)N1CCCc2ccccc21)c1c[nH]c2ccccc12	16	0.3	1.5	-6	67*	-47
CC(C)c1nnc(NC(=O)c2cccnc2)s1	0	1.1	0.9	1	-7	8
CCCCCCC(=O)c1c(C)[nH]c(C(=O)OCC)c1C	17	0.8	0.3	-8	25	71*
COc1ccc(N2CCN(C(CNC(=O)C3CCCCC3)c3cccnc3)CC2)cc1 (stereo not given)	35*	0.9	0.8	3	15	15
SMILES	PostGolgi ctrl	CYP2C19 activ	CYP2C9 act	PostGolgi yeast	CYP2C19 inhib	CYP2C9 inh
O=C(CSc1ccsc1[N+](=O)[O-])NCCc1ccc(Cl)cc1	3	1	0.9	-4	-4	8
CC(C)COc1ccc(C(=O)Nc2scc(-c3ccc(Cl)cc3Cl)c2C(N)=O)cc1	10	0.7	0.3	-5	30	67*
Nn1c(SCC(=O)N2CCN(S(=O)(=O)c3ccccc3)CC2)nnc1-c1cccs1	3	1	1	2	-2	-1
CCC1(CC)C(=O)N(C)C(=O)NC1=NCc1ccccc1	-3	0.9	0.9	-3	12	15
CN1CCN(Cc2nc3c(c(=O)n(C)c(=O)n3C)n2CCCc2ccccc2)CC1	1	1	0.9	2	5	11
COc1ccc(CN2CCC(C(=O)NCCc3ccc(OC)c(OC)c3)CC2)c(OC)c1	2	0.9	0.9	0	6	13
CCN1CCCC1CNC(=O)c1ccc(CS(=O)(=O)c2ccccc2C)o1 (stereo not given)	-9	1.1	1.1	-9	-12	-14
COCCOC(=O)C1=C(C)NC2=C(C(=O)CC(C)(C)C2)C1c1cccnc1 (stereo not given)	4	0.7	0.9	8	35	5
COc1cc(NC(=O)N[C@H](C(=O)O)C(C)C)cc(OC)c1	2	1	1.1	-3	2	-8
CC(C)(C)N(Cc1ccccc1)C(=O)CSc1nnc(CNc2ccc(F)cc2)o1	19	0.8	0.8	16	17	24
O=C(NCc1ccc2c(c1)OCO2)c1cccc2c1C(=O)N(C1CCCCC1)C2	14	1.1	1.1	4	-13	-5
CCOC(=O)c1nnn(-c2nonc2N)c1C	8	0.8	1.1	-7	15	-11
CCOc1ccc2c(c1)c1nnc(SCC3CCCO3)nc1n2C (stereo not given)	16	0.5	0.5	-3	47	48
CCOC(=O)N1CCN(C(=O)CN(Cc2ccccc2)S(=O)(=O)c2ccc(OC)c(Cl)c2)CC1	5	0.1	0.5	9	89*	55*
CCOCCCNS(=O)(=O)c1ccc(Br)cc1	3	0.1	1.3	-4	90*	-35
CC1=CC(C)C2C(=O)N(CCCN(C)C)C(=O)C2C1 (stereo not given)	6	1	1.1	-10	-3	-9
COc1cc2nc(-c3ccc(Br)o3)oc(=O)c2cc1OC	-2	0.9	1.5	1	7	-50
COc1ccccc1CNC(=O)/C=C/c1cc2c(cc1Br)OCO2	-6	1	1.4	-4	4	-36
CC(=O)N1CCc2cc(NC(=O)c3ccc(C)cc3)ccc21	14	1.1	1.1	-6	-7	-15
COc1ccccc1NS(=O)(=O)c1ccc(OC)c(OC)c1	3	0	2.6*	0	99*	-159
